Source: PubChem BioAssay (Tox21)
Results filed as inconclusive are left out. Unmarked numbers belong to inactive results. Calls follow the shape of the dose curve; as a rule, active = well fitted curve in the direction sought with a large enough effect in the repeat runs; inconclusive = weak or mixed curves; inactive = no such curve, though single readings can be large; an effect the other way counts as inactive or inconclusive.

Assay: qHTS assay to identify small molecule agonists of the RXR signaling pathway - cell viability counter screen (AID 1159529);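 also: HEK 293T cells carrying an RXR-alpha UAS beta-lactamase reporter; nearly all actives have a fitted effect of over 50% in size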
Conditions: RXR-alpha-bla HEK293T viability, CellTiter-Glo, 16 h; series mostly up to 35.3 µM; activity change, negative = cytotoxicity: at the top concentration
Summary of the method: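 HEK 293T RXRa-bla cells, 2% CS-FBS; 5 h settle; cpd 16 h 37 C, 5% CO2; CellTiter-Glo 30 min RT, luminescence. Tetraoctyl ammonium bromide as positive control.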
% is scaled to controls: 0 for no effect and ±100 for the full control effect.

Structure (SMILES) | activity change, negative = cytotoxicity
CCCCCCCCCCCCN(CCCCCCCCCCCC)CCCCCCCCCCCC | -5.34% [at 76.8 µM]
ClC(Cl)(Br)Br | 0.518% [at 76.8 µM]
N=C(N)c1ccc2cc(OC(=O)c3ccc(N=C(N)N)cc3)ccc2c1 | 16.3%
CCCCCCCCCCCCCCCCC | 1.29% [at 76.8 µM]
CCOC(=O)c1c(C)n(C)c2ccc(O)cc12 | -14.4%
Cc1cc2c(cc1S(N)(=O)=O)S(=O)(=O)CCC2 | 0.543%
CCCCCCCCCCCC | -14.6% [at 76.8 µM]
CC(C)NC(=O)NC(C)C | 1.04% [at 76.8 µM]

Assay: qHTS assay to identify small molecule antagonists of the retinoid acid receptor (RAR) signaling pathway - cell viability counter screen (AID 1159551); also: nearly all actives have a fitted effect of over 35% in size
Conditions: C3RL4 cells viability, ATP luminescence (CellTiter-Glo), 6 h; series mostly up to 92.4 µM; activity change, negative = cytotoxicity: at the top concentration
Summary of the method: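 C3RL4 RARE-luciferase line; cpds + retinol 1 uM final, 6 h, 37 C/5% CO2; CellTiter-Glo ATP luminescence, 30 min RT.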

Structure (SMILES) | activity change, negative = cytotoxicity
CS(=O)(=O)O | -2.38%
CCOC(C)(C)C | -0.0277%
O=Cc1cccc([N+](=O)[O-])c1 | 0.0423%
N=C(N)c1ccc(OCCCOc2ccc(C(=N)N)cc2)cc1 | 0.659% [at 42.5 µM]
NC(=O)COCCN1CCN(C(c2ccccc2)c2ccc(Cl)cc2)CC1 (stereo unspecified) | 2.65% [at 42.5 µM]
C/C=C(\C)C#N | 1.37%
CCCCCCOC(=O)CCCCC(=O)OCCCCCC | 1.19%
C[C@@H]1CCN(C(=O)[C@H](CCCN=C(N)N)NS(=O)(=O)c2cccc3c2NC[C@H](C)C3)[C@@H](C(=O)O)C1 | 1.4% [at 42.5 µM]
CCc1nccnc1CC | 1.72% [at 19 µM]
COC(C)(C)CCCC(C)CC=O (stereo unspecified) | 1.61%
CCCc1cc(C(N)=S)ccn1 | -0.83% [at 42.5 µM]
O=C(O)CCCl | -2.41%
O=C(O)c1ccccc1OP(=O)(O)O | -0.458% [at 42.5 µM]
Cn1cc(S(C)=O)c(=O)c2ccc(F)cc21 (stereo unspecified) | -1.12% [at 42.5 µM]
O=c1[nH]c(=O)n([C@H]2C[C@H](O)[C@@H](CO)O2)cc1I | 1.74% [at 42.5 µM]
CC(=O)Nc1ccc(S(N)(=O)=O)cc1 | 0.0263%
C=C(C)C(=O)OCCCCCCCC(C)C | -0.986%
CC(C)(CC(=O)O)C(=O)O | -0.3%
